These binders were tested against AgAbp1 (assay: SPOT peptide array binding signal intensity (averaged, normalized) (arbitrary units (background-subtracted, floor 0; scale differs between SH3 domains)); higher = stronger binding of the SH3 domain to the peptide).
In short: (§1)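 Binding signal refers to normalized, background-subtracted spot intensity averaged over replicates, expressed in arbitrary units that differ between domains. GST-fused SH3 domains from four yeast species were incubated at 10 μg/ml overnight at 4°C on cellulose membranes of synthetic 15-mer peptides with cysteines replaced by serines. Bound protein was detected with anti-GST antibody, an HRP anti-mouse secondary and luminol, and quantified with Genespotter.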

Binder | SPOT peptide array binding signal intensity
MTKTPETSPPKRPMG | ≤ 0

These binders were tested against AgBbc1 in the same assay as above.
In short: as §1

Binder | SPOT peptide array binding signal intensity
MTKTPETSPPKRPMG | 5.25

Each binder was assayed against AgBem1-D1 in the same assay as above.
In short: as §1

Binder | SPOT peptide array binding signal intensity
MTKTPETSPPKRPMG | 66.5

What follows are binders tested against AgBzz1-D1 in the same assay as above.
In short: as §1

Binder | SPOT peptide array binding signal intensity
MTKTPETSPPKRPMG | 22

What follows are binders tested against AgBzz1-D2 in the same assay as above.
In short: as §1

Binder | SPOT peptide array binding signal intensity
MTKTPETSPPKRPMG | 11.5

What follows are binders tested against AgCyk3 in the same assay as above.
In short: as §1

Binder | SPOT peptide array binding signal intensity
MTKTPETSPPKRPMG | ≤ 0

These binders were tested against AgFus1 in the same assay as above.
In short: as §1

Binder | SPOT peptide array binding signal intensity
MTKTPETSPPKRPMG | ≤ 0

The binders below were run against AgHof1 in the same assay as above.
In short: as §1

Binder | SPOT peptide array binding signal intensity
MTKTPETSPPKRPMG | 7.25

The binders below were run against AgHse1 in the same assay as above.
In short: as §1

Binder | SPOT peptide array binding signal intensity
MTKTPETSPPKRPMG | ≤ 0

What follows are binders tested against AgLsb1 in the same assay as above.
In short: as §1

Binder | SPOT peptide array binding signal intensity
MTKTPETSPPKRPMG | 1

Each binder was assayed against AgLsb4 in the same assay as above.
In short: as §1

Binder | SPOT peptide array binding signal intensity
MTKTPETSPPKRPMG | 2

The binders below were run against AgMyo5 in the same assay as above.
In short: as §1

Binder | SPOT peptide array binding signal intensity
MTKTPETSPPKRPMG | 946

These binders were tested against AgNbp2 in the same assay as above.
In short: as §1

Binder | SPOT peptide array binding signal intensity
MTKTPETSPPKRPMG | 25

Each binder was assayed against AgRvs167 in the same assay as above.
In short: as §1

Binder | SPOT peptide array binding signal intensity
MTKTPETSPPKRPMG | 3.83

These binders were tested against AgSho1 in the same assay as above.
In short: as §1

Binder | SPOT peptide array binding signal intensity
MTKTPETSPPKRPMG | ≤ 0

Each binder was assayed against AgSla1-D1-D2 in the same assay as above.
In short: as §1

Binder | SPOT peptide array binding signal intensity
MTKTPETSPPKRPMG | 1

Each binder was assayed against AgSla1-D3 in the same assay as above.
In short: as §1

Binder | SPOT peptide array binding signal intensity
MTKTPETSPPKRPMG | ≤ 0

Each binder was assayed against CaAbp1-D1 in the same assay as above.
In short: as §1

Binder | SPOT peptide array binding signal intensity
MTKTPETSPPKRPMG | 36

The binders below were run against CaAbp1-D2 in the same assay as above.
In short: as §1

Binder | SPOT peptide array binding signal intensity
MTKTPETSPPKRPMG | 24

Each binder was assayed against CaBbc1 in the same assay as above.
In short: as §1

Binder | SPOT peptide array binding signal intensity
MTKTPETSPPKRPMG | 180

These binders were tested against CaBem1-D1 in the same assay as above.
In short: as §1

Binder | SPOT peptide array binding signal intensity
MTKTPETSPPKRPMG | 17

Each binder was assayed against CaBzz1-D1 in the same assay as above.
In short: as §1

Binder | SPOT peptide array binding signal intensity
MTKTPETSPPKRPMG | 30

Each binder was assayed against CaBzz1-D2 in the same assay as above.
In short: as §1

Binder | SPOT peptide array binding signal intensity
MTKTPETSPPKRPMG | 21

These binders were tested against CaCyk3 in the same assay as above.
In short: as §1

Binder | SPOT peptide array binding signal intensity
MTKTPETSPPKRPMG | 7.5

These binders were tested against CaFus1 in the same assay as above.
In short: as §1

Binder | SPOT peptide array binding signal intensity
MTKTPETSPPKRPMG | 55.5

What follows are binders tested against CaHof1 in the same assay as above.
In short: as §1

Binder | SPOT peptide array binding signal intensity
MTKTPETSPPKRPMG | 2

These binders were tested against CaHse1 in the same assay as above.
In short: as §1

Binder | SPOT peptide array binding signal intensity
MTKTPETSPPKRPMG | 1.25

What follows are binders tested against CaLsb1 in the same assay as above.
In short: as §1

Binder | SPOT peptide array binding signal intensity
MTKTPETSPPKRPMG | 0.5

Each binder was assayed against CaLsb4 in the same assay as above.
In short: as §1

Binder | SPOT peptide array binding signal intensity
MTKTPETSPPKRPMG | 77

Each binder was assayed against CaMyo5 in the same assay as above.
In short: as §1

Binder | SPOT peptide array binding signal intensity
MTKTPETSPPKRPMG | 87.2

What follows are binders tested against CaNbp2 in the same assay as above.
In short: as §1

Binder | SPOT peptide array binding signal intensity
MTKTPETSPPKRPMG | 40.5

Each binder was assayed against CaRvs167 in the same assay as above.
In short: as §1

Binder | SPOT peptide array binding signal intensity
MTKTPETSPPKRPMG | 17.8

What follows are binders tested against CaRvs167-3 in the same assay as above.
In short: as §1

Binder | SPOT peptide array binding signal intensity
MTKTPETSPPKRPMG | ≤ 0

What follows are binders tested against CaSho1 in the same assay as above.
In short: as §1

Binder | SPOT peptide array binding signal intensity
MTKTPETSPPKRPMG | 10.5

These binders were tested against CaSla1-D1-D2 in the same assay as above.
In short: as §1

Binder | SPOT peptide array binding signal intensity
MTKTPETSPPKRPMG | 210

What follows are binders tested against CaSla1-D3 in the same assay as above.
In short: as §1

Binder | SPOT peptide array binding signal intensity
MTKTPETSPPKRPMG | 106

What follows are binders tested against ScAbp1 in the same assay as above.
In short: as §1

Binder | SPOT peptide array binding signal intensity
MTKTPETSPPKRPMG | ≤ 0

Each binder was assayed against ScBbc1 in the same assay as above.
In short: as §1

Binder | SPOT peptide array binding signal intensity
MTKTPETSPPKRPMG | 0.5

These binders were tested against ScBem1-D1 in the same assay as above.
In short: as §1

Binder | SPOT peptide array binding signal intensity
MTKTPETSPPKRPMG | ≤ 0

What follows are binders tested against ScBzz1-D1 in the same assay as above.
In short: as §1

Binder | SPOT peptide array binding signal intensity
MTKTPETSPPKRPMG | 1

Each binder was assayed against ScBzz1-D2 in the same assay as above.
In short: as §1

Binder | SPOT peptide array binding signal intensity
MTKTPETSPPKRPMG | 6

The binders below were run against ScCyk3 in the same assay as above.
In short: as §1

Binder | SPOT peptide array binding signal intensity
MTKTPETSPPKRPMG | ≤ 0

The binders below were run against ScFus1 in the same assay as above.
In short: as §1

Binder | SPOT peptide array binding signal intensity
MTKTPETSPPKRPMG | ≤ 0

The binders below were run against ScHof1 in the same assay as above.
In short: as §1

Binder | SPOT peptide array binding signal intensity
MTKTPETSPPKRPMG | 1.25

What follows are binders tested against ScHse1 in the same assay as above.
In short: as §1

Binder | SPOT peptide array binding signal intensity
MTKTPETSPPKRPMG | 18.5

These binders were tested against ScLsb1 in the same assay as above.
In short: as §1

Binder | SPOT peptide array binding signal intensity
MTKTPETSPPKRPMG | 6.5

These binders were tested against ScLsb2 in the same assay as above.
In short: as §1

Binder | SPOT peptide array binding signal intensity
MTKTPETSPPKRPMG | 2.5

Each binder was assayed against ScLsb3 in the same assay as above.
In short: as §1

Binder | SPOT peptide array binding signal intensity
MTKTPETSPPKRPMG | 45.5

Each binder was assayed against ScLsb4 in the same assay as above.
In short: as §1

Binder | SPOT peptide array binding signal intensity
MTKTPETSPPKRPMG | 10

What follows are binders tested against ScMyo3 in the same assay as above.
In short: as §1

Binder | SPOT peptide array binding signal intensity
MTKTPETSPPKRPMG | 1860

The binders below were run against ScMyo5 in the same assay as above.
In short: as §1

Binder | SPOT peptide array binding signal intensity
MTKTPETSPPKRPMG | 462

The binders below were run against ScNbp2 in the same assay as above.
In short: as §1

Binder | SPOT peptide array binding signal intensity
MTKTPETSPPKRPMG | 25

Each binder was assayed against ScPex13 in the same assay as above.
In short: as §1

Binder | SPOT peptide array binding signal intensity
MTKTPETSPPKRPMG | 24.2

These binders were tested against ScRvs167 in the same assay as above.
In short: as §1

Binder | SPOT peptide array binding signal intensity
MTKTPETSPPKRPMG | 7.17

These binders were tested against ScSho1 in the same assay as above.
In short: as §1

Binder | SPOT peptide array binding signal intensity
MTKTPETSPPKRPMG | ≤ 0

Each binder was assayed against ScSla1-D1-D2 in the same assay as above.
In short: as §1

Binder | SPOT peptide array binding signal intensity
MTKTPETSPPKRPMG | 62.5

The binders below were run against ScSla1-D3 in the same assay as above.
In short: as §1

Binder | SPOT peptide array binding signal intensity
MTKTPETSPPKRPMG | 65.2

What follows are binders tested against SpAbp1-D1 in the same assay as above.
In short: as §1

Binder | SPOT peptide array binding signal intensity
MTKTPETSPPKRPMG | 3

Each binder was assayed against SpBbc1 in the same assay as above.
In short: as §1

Binder | SPOT peptide array binding signal intensity
MTKTPETSPPKRPMG | 0.5

The binders below were run against SpBzz1-D1 in the same assay as above.
In short: as §1

Binder | SPOT peptide array binding signal intensity
MTKTPETSPPKRPMG | 30.5

Each binder was assayed against SpBzz1-D2 in the same assay as above.
In short: as §1

Binder | SPOT peptide array binding signal intensity
MTKTPETSPPKRPMG | 1.25
SSSSSPPPLPTRRDH | 9.75

These binders were tested against SpCyk3 in the same assay as above.
In short: as §1

Binder | SPOT peptide array binding signal intensity
MTKTPETSPPKRPMG | 1
SSSSSPPPLPTRRDH | 2

Each binder was assayed against SpHof1 in the same assay as above.
In short: as §1

Binder | SPOT peptide array binding signal intensity
MTKTPETSPPKRPMG | 18.5
SSSSSPPPLPTRRDH | 8.75

The binders below were run against SpHof1-2 in the same assay as above.
In short: as §1

Binder | SPOT peptide array binding signal intensity
MTKTPETSPPKRPMG | 18.2
SSSSSPPPLPTRRDH | 54.5

What follows are binders tested against SpHof1-3 in the same assay as above.
In short: as §1

Binder | SPOT peptide array binding signal intensity
MTKTPETSPPKRPMG | ≤ 0
SSSSSPPPLPTRRDH | 8.75

What follows are binders tested against SpHse1 in the same assay as above.
In short: as §1

Binder | SPOT peptide array binding signal intensity
MTKTPETSPPKRPMG | 13
SSSSSPPPLPTRRDH | 35

The binders below were run against SpLsb1 in the same assay as above.
In short: as §1

Binder | SPOT peptide array binding signal intensity
MTKTPETSPPKRPMG | 2.5
SSSSSPPPLPTRRDH | 1530

These binders were tested against SpLsb4 in the same assay as above.
In short: as §1

Binder | SPOT peptide array binding signal intensity
MTKTPETSPPKRPMG | 285
SSSSSPPPLPTRRDH | 6770

The binders below were run against SpMyo1 in the same assay as above.
In short: as §1

Binder | SPOT peptide array binding signal intensity
MTKTPETSPPKRPMG | 446
SSSSSPPPLPTRRDH | 308

The binders below were run against SpNbp2 in the same assay as above.
In short: as §1

Binder | SPOT peptide array binding signal intensity
MTKTPETSPPKRPMG | 5.5
SSSSSPPPLPTRRDH | 6

What follows are binders tested against SpPex13 in the same assay as above.
In short: as §1

Binder | SPOT peptide array binding signal intensity
MTKTPETSPPKRPMG | ≤ 0
SSSSSPPPLPTRRDH | 6.5

Each binder was assayed against SpRvs167 in the same assay as above.
In short: as §1

Binder | SPOT peptide array binding signal intensity
MTKTPETSPPKRPMG | 18.5
SSSSSPPPLPTRRDH | 2880

Each binder was assayed against SpSla1-D1-D2 in the same assay as above.
In short: as §1

Binder | SPOT peptide array binding signal intensity
MTKTPETSPPKRPMG | 4
SSSSSPPPLPTRRDH | 11

What follows are binders tested against SpSla1-D3 in the same assay as above.
In short: as §1

Binder | SPOT peptide array binding signal intensity
MTKTPETSPPKRPMG | 17
SSSSSPPPLPTRRDH | 9.5
